Experimental data from PubChem BioAssay (NCI).
This is part of a sample that, as a whole, favours compounds with a hit. Of some 83,000 tested, about 20% had one in any assay.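 Single-concentration screen, 48 h exposure, 96-well plates. Endpoint: percent growth. Below 10 = active.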 Unmarked numbers belong to inactive results. Active and inactive are the calls of the source.

Experiments:
Assay in all cases: NCI-60 one-dose screen, 48 h (100 = growth as untreated, 0 = no growth, -100 = all killed)
Conditions in all cases: 10 µM unless noted
NCI-H23 lung = tested on: NCI-H23 lung
NCI-H226 lung = tested on: NCI-H226 lung
NCI-H322M lung = tested on: NCI-H322M lung
HOP-62 NSCLC = tested on: HOP-62 NSCLC
NCI-H460 lung = tested on: NCI-H460 lung
HOP-92 NSCLC = tested on: HOP-92 NSCLC
NCI-H522 lung = tested on: NCI-H522 lung
A549/ATCC NSCLC = tested on: A549/ATCC NSCLC
786-0 renal = tested on: 786-0 renal
COLO 205 colon = tested on: COLO 205 colon

| SMILES | growth (NCI-H23 lung) | growth (NCI-H226 lung) | growth (NCI-H322M lung) | growth (HOP-62 NSCLC) | growth (NCI-H460 lung) | growth (HOP-92 NSCLC) | growth (NCI-H522 lung) | growth (A549/ATCC NSCLC) | growth (786-0 renal) | growth (COLO 205 colon) |
| --- | --- | --- | --- | --- | --- | --- | --- | --- | --- | --- |
| Cc1ccc2[nH]c(=O)c3c(c2c1)OC(N)=C(C#N)C31c2cc(Br)ccc2-c2ccc(Br)cc21 | 59.1% | 58.7% | 75.3% | 69% | 40.5% | 42.7% | 74.2% | 53.9% | 46.4% | 30.2% |
| Cc1cc(C)c(-c2c(C)cc(C)cc2CBr)c(CBr)c1 | 85.8% | 100% | 102% | 84.6% | 77.2% | 106% | 66.4% | 68.6% | 95.8% | 78.6% |
| COc1ccc(NC(=O)CSc2nnc(-c3cc(-c4ccccc4)nc4ccccc34)n2-c2ccccc2)cc1 | 92.1% | 89.3% | 94.6% | 101% | 102% | 87.3% | 80.1% | 92.4% | 97.3% | 116% |
| CCCCCCCCCCCC(c1ccccc1)[N+](C)(C)C (stereo not given) | 15.7% | 21% | 57.3% | 16.9% | 16.4% | -16.5% (active) | 5.04% (active) | 28.2% | 20.5% | -74.7% (active) |
| O=c1c2cc(F)ccc2sc2c(Nc3cccnc3)nc3ccccc3c12 | 78.8% | 90.5% | 88.8% | 96.1% | 68.5% | 75.1% | 94.3% | 73.7% | 86.9% | 85% |
| N#Cc1c(N2CCNCC2)nc2sc3cc(Cl)c(Cl)cc3n2c1=N | 96.9% | 95.2% | 107% | 98.7% | 97.8% | 93.6% | 67.3% | 108% | 105% | 132% |
| COc1cc2c(cc1-c1c(C)noc1C)ncc1nc(C3CCC(F)(F)CC3)n(C3CCC(OC(F)F)CC3)c12 (stereo not given) | 68.3% | 66.7% | 47.7% | 37.1% | 62.6% | 12.9% | 12.5% | 64.1% | 53.4% | 28.4% |
| Cc1c(Cl)cc(-n2c(=O)c3ccccc3c3ccccc3c2=O)cc1Cl | 97.6% | 108% | 87.3% | 92.6% | 111% | 98.4% | 98.7% | 102% | 98.6% | 98.2% |
| COc1cccc(-c2nn(-c3ccccc3)cc2-c2ccnc(NCCNC(=O)c3ccccc3)c2)c1 | 61.4% | 70.4% | 109% | 60.7% | 63.7% | 52.8% | 56.7% | 41.8% | 54.4% | 62.6% |
| Cc1cc(NCc2cc(Nc3ccnc4cc(Cl)ccc34)ccc2F)nc(N2CCSCC2)n1 | 26.9% | 84.6% | 43.2% | -41.6% (active) | 6.39% (active) | 37.7% | -23.6% (active) | 39% | 15.5% | -38.5% (active) |
| COc1cc(C(=O)/C=C/c2c(-c3ccc(F)cc3)nc3sc(C)cn23)cc(OC)c1OC | 28.9% | 58.5% | 52% | 79% | 28.7% | 23.4% | 93.4% | 45.4% | 40.8% | 52% |
| COc1ccc(-c2nc3ccc4[nH]ncc4c3c3c2CCCC3)cc1B(O)O | 72.2% | 61.2% | 63.4% | 51.3% | 35.3% | 49.8% | 48.1% | 53.7% | 63.6% | 45.8% |
| CC/C=C\C/C=C\C[C@H](O)C/C=C1/C(=O)C=C[C@@H]1C/C=C\CCCC(=O)O | 61.8% | 59.6% | 53.4% | 62.8% | 31.8% | 87.3% | -22.8% (active) | 57.3% | -38.7% (active) | 27% |
| COCCc1ccc(OCC(O)CNC(C)C)cc1 (stereo not given) | 98.5% | 109% | 99.2% | 101% | 107% | 73.1% | 93.3% | 104% | 97.8% | 106% |
| Nc1n[nH]c(-c2cc(Cl)ccc2O)c1-c1ccccc1 | 71.4% | 70.5% | 82.9% | 83.6% | 102% | 73.1% | 81.8% | 82.3% | 92.7% | 101% |
| COc1ccc(C2=Nc3c(N)ncnc3NC(c3ccc4c(c3)OCO4)C2)cc1 (stereo not given) | 69.7% | 85.5% | 99.4% | 68.1% | 102% | 45.4% | 87.4% | 89.3% | 55.6% | 102% |
| COc1cc(C2CC(=O)Nc3c2c(C)nn3-c2nc3ccccc3[nH]2)c(OC)c2c1OCO2 (stereo not given) | 86.9% | 84.8% | 86.9% | 75.8% | 66.7% | 85% | 71.2% | 52.4% | 78.6% | 91.9% |
| CC/C=C/C/C=C/C/C=C/C/C=C/C/C=C/C/C=C/CCC(=O)Nc1ccn([C@@H]2O[C@H](CO)[C@@H](O)C2(F)F)c(=O)n1 | 1.56% (active) | 8.09% (active) | 51.9% | 8.82% (active) | 9.01% (active) | 32.1% | 39.8% | 17.6% | 0.0768% (active) | 11.8% |
| C#Cc1cccc(NC(=O)c2ccc(NC(=O)CCl)cc2)c1 | -55.2% [8.25 µM] (active) | 8.52% [8.25 µM] (active) | 86.6% [8.25 µM] | 10.7% [8.25 µM] | -24.6% [8.25 µM] (active) | -57.6% [8.25 µM] (active) | -51.6% [8.25 µM] (active) | 59.1% [8.25 µM] | -50.8% [8.25 µM] (active) | -66.9% [8.25 µM] (active) |
| CCCCn1c(=O)c2c(nc(NCCc3ccc(O)c(O)c3)n2CCC)n(CCCC)c1=O | 87.1% | 87.7% | 94.2% | 96.8% | 92.9% | 69.8% | -0.778% (active) | 76.9% | 81.3% | 70.3% |
| c1ccc2c(c1)nc(CN1CCOCC1)n1cc(N3CCCC3)nc21 | 94% | 93.6% | 103% | 87.5% | 117% | -2.06% (active) | 106% | 87.5% | 91.8% | 103% |
| CC1O[C@@H](OC2[C@H](OC(=O)/C=C/c3ccc(O)c(O)c3)C(COC3O[C@H](C)C(O)C(O)[C@@H]3O)O[C@@H](OCCc3ccc(O)c(O)c3)[C@H]2O)[C@@H](O)C(O)[C@H]1O (stereo not given in full) | 101% | 112% | 89.4% | 103% | 109% | 102% | 86.6% | 89.8% | 98.8% | 104% |
| N#Cc1nc2c(S(=O)(=O)c3ccc(Cl)cc3)c(N)n(Nc3cccc(Cl)c3)c2nc1C#N | 44.7% | 85.2% | 30.8% | 40.2% | 65.7% | -33.2% (active) | 57.3% | 43.3% | 43.9% | 72.5% |
| COc1cc(C2NC(=O)c3ccccc3N2)ccc1OCCCCCOc1c(OC)cc(C2=NOC(c3cc(OC)c(OC)c(OC)c3)C2)cc1OC (stereo not given) | 59.5% | 71.5% | 103% | 95.1% | 63.4% | 38.3% | 56.3% | 67.5% | 95% | 108% |
| COc1cc(N=Nc2ccc(N)cc2)c(OC)cc1N=Nc1ccccc1.[Cl][Zn][Cl] | 89% | 104% | 78.2% | 86.5% | 109% | 71.5% | 108% | 110% | 110% | 102% |
| O=C(/C=C/c1c(Cl)nc2sccn12)c1nccs1 | 94.2% | 83.4% | 104% | 88.2% | 92.7% | 63.8% | 72.4% | 88% | 102% | 104% |
